Values without a mark were called inactive. Calls of active or inactive are those of the source. Cut-off read from the data, not from the text of the source, unless noted: active = inhibition above about 33%; inactive = the rest.
Assays:
[1] = StAR promoter reporter inhibitors, counter-screen for LRH-1 inverse agonist project, cell-based, luminescence, high throughput (AID 651611; in the data active = inhibition above about 28%); settings: StAR promoter luciferase reporter counterscreen, at 3.6 µM, stronger effect = higher value
[2] = target: Nuclear receptor subfamily 5 group A member 2 (Homo sapiens) (UniProt O00482); experiment: NR5A2 activity suppression in reporter cells – cell-based, luminescence, confirmation (AID 651613; in the data active = inhibition above about 42%;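 note: HEK293T cells co-transfected with LRH-1 and StAR promoter luciferase reporter; 0% = vehicle wells and 100% = parental cells lacking receptor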); settings: cell-based LRH-1 luciferase reporter, inverse agonism; at 3.6 µM; stronger effect = higher value
Chain of Nuclear receptor subfamily 5 group A member 2 (Homo sapiens) (O00482 whole entry, looked up): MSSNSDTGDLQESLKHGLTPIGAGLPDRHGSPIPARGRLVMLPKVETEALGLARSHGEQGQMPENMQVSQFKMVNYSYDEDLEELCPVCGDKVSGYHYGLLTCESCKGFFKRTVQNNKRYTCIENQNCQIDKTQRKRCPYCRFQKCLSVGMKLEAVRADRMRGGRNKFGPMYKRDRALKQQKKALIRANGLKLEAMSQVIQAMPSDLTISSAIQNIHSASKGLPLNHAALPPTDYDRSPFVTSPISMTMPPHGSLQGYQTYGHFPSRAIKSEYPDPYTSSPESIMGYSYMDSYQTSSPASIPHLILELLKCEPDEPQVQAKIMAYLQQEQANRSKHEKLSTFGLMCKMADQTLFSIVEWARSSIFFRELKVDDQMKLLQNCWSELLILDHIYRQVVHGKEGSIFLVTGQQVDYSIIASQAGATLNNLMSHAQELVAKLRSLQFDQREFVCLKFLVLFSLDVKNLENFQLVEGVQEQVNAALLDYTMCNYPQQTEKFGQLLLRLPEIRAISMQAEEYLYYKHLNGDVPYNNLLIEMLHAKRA

[3] = target: Steroidogenic factor 1 (Homo sapiens) (UniProt Q13285); experiment: inverse agonism at SF1 nuclear receptor – cell-based, luminescence, high throughput, counter-screen for LRH-1 inverse agonist project (AID 651614; in the data active = inhibition above about 44%;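 note: cells cotransfected with StAR promoter reporter and SF1 expression vector; 0% = vehicle on cells with receptor and 100% = vehicle on cells lacking receptor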); settings: cell-based SF1 luciferase reporter, at 3.6 µM, stronger effect = higher value
Chain of Steroidogenic factor 1 (Homo sapiens) (Q13285 whole entry, looked up, the tested form may be a part): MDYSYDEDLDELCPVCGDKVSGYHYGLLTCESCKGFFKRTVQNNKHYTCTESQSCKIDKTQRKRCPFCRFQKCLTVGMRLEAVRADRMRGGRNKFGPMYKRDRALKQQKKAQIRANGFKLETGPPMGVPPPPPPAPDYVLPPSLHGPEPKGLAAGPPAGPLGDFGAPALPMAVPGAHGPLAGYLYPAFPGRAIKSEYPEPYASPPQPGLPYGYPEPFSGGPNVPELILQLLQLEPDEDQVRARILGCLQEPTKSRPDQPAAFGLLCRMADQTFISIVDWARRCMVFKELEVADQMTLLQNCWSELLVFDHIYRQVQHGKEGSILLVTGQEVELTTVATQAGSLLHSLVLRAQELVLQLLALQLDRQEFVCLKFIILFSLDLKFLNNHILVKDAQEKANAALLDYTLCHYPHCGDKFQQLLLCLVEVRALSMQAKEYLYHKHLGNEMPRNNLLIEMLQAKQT

[4] = compounds suppressing VP16-driven luciferase signal – cell-based, luminescence, high throughput, counter-screen for LRH-1 inverse agonist project (AID 651615); settings: Gal4-VP16 luciferase reporter cells, at 3.6 µM, stronger effect = higher value
[5] = tested on: transactivating tegument protein VP16 (Human herpesvirus 1); experiment: compounds suppressing VP16-driven luciferase signal – cell-based, luminescence, single concentration, counter-screen for SRC2 inhibitor project (AID 652007; in the data active = inhibition above about 36%); settings: cell-based VP16 transactivation luciferase reporter, at 8.9 µM, stronger effect = higher value
[6] = target: Nuclear receptor coactivator 2 (Homo sapiens) (UniProt Q15596); experiment: inhibition of GAL4-SRC2 driven luciferase expression – cell-based, luminescence, HEK293, triplicate, confirmation (AID 652008;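 active = mean inhibition above 46.5%, the solvent-only control mean plus 3 SD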;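 note: 0% = DMSO-treated cells and 100% = Gossypol at 36 µM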); settings: HEK293 GAL4-SRC2 luciferase reporter, at 8.9 µM, stronger effect = higher value
Chain of Nuclear receptor coactivator 2 (Homo sapiens) (Q15596 whole entry, looked up, the tested form may be a part): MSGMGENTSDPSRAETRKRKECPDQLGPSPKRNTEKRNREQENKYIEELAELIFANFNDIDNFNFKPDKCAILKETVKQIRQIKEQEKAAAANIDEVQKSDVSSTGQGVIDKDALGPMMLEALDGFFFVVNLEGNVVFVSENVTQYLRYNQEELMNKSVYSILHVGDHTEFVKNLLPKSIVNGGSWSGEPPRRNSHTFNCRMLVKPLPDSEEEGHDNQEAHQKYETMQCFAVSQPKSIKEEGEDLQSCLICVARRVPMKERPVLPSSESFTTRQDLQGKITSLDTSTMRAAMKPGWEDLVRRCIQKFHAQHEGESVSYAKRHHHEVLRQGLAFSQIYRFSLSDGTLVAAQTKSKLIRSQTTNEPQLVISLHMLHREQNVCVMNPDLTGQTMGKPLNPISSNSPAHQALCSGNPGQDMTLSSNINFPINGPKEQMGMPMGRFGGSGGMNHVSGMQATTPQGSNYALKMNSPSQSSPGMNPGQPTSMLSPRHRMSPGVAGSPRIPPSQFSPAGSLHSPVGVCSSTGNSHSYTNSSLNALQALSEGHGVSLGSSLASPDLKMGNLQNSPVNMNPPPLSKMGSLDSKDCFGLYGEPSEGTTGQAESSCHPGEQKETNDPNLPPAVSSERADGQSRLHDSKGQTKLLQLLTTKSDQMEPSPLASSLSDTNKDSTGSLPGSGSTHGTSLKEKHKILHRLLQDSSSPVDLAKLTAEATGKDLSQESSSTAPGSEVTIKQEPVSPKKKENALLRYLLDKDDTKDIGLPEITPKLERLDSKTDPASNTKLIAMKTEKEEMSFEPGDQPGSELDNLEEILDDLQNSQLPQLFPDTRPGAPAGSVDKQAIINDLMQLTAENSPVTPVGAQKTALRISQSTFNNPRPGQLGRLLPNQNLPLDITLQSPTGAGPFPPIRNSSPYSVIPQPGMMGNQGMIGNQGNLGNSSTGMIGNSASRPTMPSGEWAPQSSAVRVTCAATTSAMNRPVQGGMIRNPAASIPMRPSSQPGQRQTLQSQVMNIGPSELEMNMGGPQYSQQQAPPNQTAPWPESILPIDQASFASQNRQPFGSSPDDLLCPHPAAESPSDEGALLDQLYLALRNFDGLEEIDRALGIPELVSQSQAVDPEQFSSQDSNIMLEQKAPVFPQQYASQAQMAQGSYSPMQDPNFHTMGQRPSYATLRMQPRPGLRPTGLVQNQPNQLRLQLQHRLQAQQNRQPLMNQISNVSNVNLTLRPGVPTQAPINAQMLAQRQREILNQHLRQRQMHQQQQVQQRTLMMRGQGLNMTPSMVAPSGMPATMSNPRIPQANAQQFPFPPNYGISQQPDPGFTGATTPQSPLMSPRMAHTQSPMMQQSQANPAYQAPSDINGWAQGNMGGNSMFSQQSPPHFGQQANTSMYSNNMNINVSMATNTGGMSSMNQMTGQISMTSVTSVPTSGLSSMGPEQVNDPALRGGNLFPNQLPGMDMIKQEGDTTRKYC

Question: For CCOC(=O)[C@]12Cc3cc(Cl)ccc3[C@H]1N(C1CCCCC1)C(=O)c1ccccc12, which inhibition [1] is on record?
Answer: 80.2% (active)

Question: What about the inhibition [2] of the same compound?
Answer: 107% (active)

Question: What about the inhibition [3] of the same compound?
Answer: 89.1% (active)

Question: And the inhibition [4]?
Answer: 92.8% (active)

Question: Which inhibition [1] does the source give for COc1ccc(NS(=O)(=O)c2ccc(OCC(=O)N3CCN(C)CC3)cc2)cc1Cl here?
Answer: 2.1%

Question: And the inhibition [2]?
Answer: 48.2% (active)

Question: And the inhibition [3]?
Answer: 34.7%

Question: And the inhibition [4]?
Answer: 3.62%

Question: For CC1CCN(C(=O)CCl)CC1, which inhibition [1] is on record?
Answer: 21.1%

Question: What about the inhibition [2] of the same compound?
Answer: 58.2% (active)

Question: And the inhibition [3]?
Answer: 57% (active)

Question: What about the inhibition [4] of the same compound?
Answer: -7.83%

Question: Which inhibition [1] does the source give for CC(=O)c1cn(Cc2ccccc2C#N)c2ccccc12 here?
Answer: 28.8% (active)

Question: What about the inhibition [2] of the same compound?
Answer: 57.2% (active)

Question: What about the inhibition [3] of the same compound?
Answer: 55.8% (active)

Question: What about the inhibition [4] of the same compound?
Answer: 55.5% (active)

Question: What does the source list for N#Cc1ccc(Cn2cc(C=O)c3ccccc32)cc1?
Answer: inhibition [1]: 4.87%; inhibition [2]: 39.1%; inhibition [3]: 42.4%; inhibition [4]: 1.97%

Question: What does the source list for CCOC(=O)[C@]12Cc3ccc(C)cc3[C@H]1N(C1CCCCC1)C(=O)c1ccccc12?
Answer: inhibition [1]: 39.6% (active); inhibition [2]: 98% (active); inhibition [3]: 29.8%; inhibition [4]: 84.1% (active)

Question: What does the source list for Cc1nn(Cc2ccccc2)c(C)c1C(=O)OCC(=O)Nc1ccccc1SCC#N?
Answer: inhibition [1]: -1.13%; inhibition [2]: 58.8% (active); inhibition [3]: 52.9% (active); inhibition [4]: 2%

Question: Which inhibition [1] does the source give for NC(Cc1ccc(F)cc1)c1csc(Nc2ncccn2)n1 (stereo not given) here?
Answer: 40.1% (active)

Question: What about the inhibition [2] of the same compound?
Answer: 43.3% (active)

Question: And the inhibition [3]?
Answer: 38.9%

Question: And the inhibition [4]?
Answer: 49.8% (active)

Question: Which inhibition [1] does the source give for COc1ccccc1-n1c(/C=C/c2ccccn2)nc2ccccc2c1=O here?
Answer: 16.9%

Question: And the inhibition [2]?
Answer: 63.3% (active)

Question: What about the inhibition [3] of the same compound?
Answer: 53.7% (active)

Question: And the inhibition [4]?
Answer: 4.69%

Question: For Cn1cc(NC(=O)CCl)cn1, which inhibition [1] is on record?
Answer: 41% (active)

Question: And the inhibition [2]?
Answer: 61.9% (active)

Question: And the inhibition [3]?
Answer: 61.2% (active)

Question: And the inhibition [4]?
Answer: -18.7%

Question: With N#CCCn1cc(C(=O)Nc2ccccc2Br)c(-c2ccc([N+](=O)[O-])cc2)n1 as the compound, how does the inhibition [1] read?
Answer: 18.4%

Question: What about the inhibition [2] of the same compound?
Answer: 61.5% (active)

Question: And the inhibition [3]?
Answer: 51.6% (active)

Question: What about the inhibition [4] of the same compound?
Answer: 1.09%

Question: Which inhibition [1] does the source give for COC1/C=C/C=C(\C)Cc2cc(O)c(Cl)c(c2)N(C)C(=O)CC(OC(=O)C(C)C)C2(C)OC2C(C)C2CC1(O)NC(=O)O2 (stereo not given) here?
Answer: 64.9% (active)

Question: And the inhibition [2]?
Answer: 60.1% (active)

Question: What about the inhibition [3] of the same compound?
Answer: 62.5% (active)

Question: What about the inhibition [4] of the same compound?
Answer: 32.6% (active)

Question: With Cc1ccccc1-n1c(/C=C/c2ccccn2)nc2ccccc2c1=O as the compound, how does the inhibition [1] read?
Answer: 35.8% (active)

Question: What about the inhibition [2] of the same compound?
Answer: 49.5% (active)

Question: What about the inhibition [3] of the same compound?
Answer: 52% (active)

Question: What about the inhibition [4] of the same compound?
Answer: 5.08%

Question: Which inhibition [1] does the source give for CCN(CC)C(=O)COc1cc(C)cc2oc(=O)c3c(c12)CCCC3 here?
Answer: 7.68%

Question: And the inhibition [2]?
Answer: 63.6% (active)

Question: What about the inhibition [3] of the same compound?
Answer: 59% (active)

Question: And the inhibition [4]?
Answer: -18.9%

Question: Which results are given for CC1OC(OC2C=C3CCC4C(CCC5(C)C(c6ccc(=O)oc6)CCC45O)C3(C)CC2)C(O)C(OC2OC(CO)C(O)C(O)C2O)C1O (stereo not given)?
Answer: inhibition [1]: 95.6% (active); inhibition [2]: 110% (active); inhibition [3]: 97.2% (active); inhibition [4]: 94.4% (active); inhibition [5]: 63.6% (active); inhibition [6]: 48.1% (active)

Question: Which inhibition [1] does the source give for CC(=O)OC(C)(C)/C=C/C(=O)C(C)(O)C1C(O)CC2(C)C3CC=C4C(CC(O)C(=O)C4(C)C)C3(C)C(=O)CC12C (stereo not given) here?
Answer: 66% (active)

Question: What about the inhibition [2] of the same compound?
Answer: 56.8% (active)

Question: What about the inhibition [3] of the same compound?
Answer: 59.2% (active)

Question: And the inhibition [4]?
Answer: 59.7% (active)

Question: For CCOC(=O)[C@]12Cc3cc(OC)ccc3[C@H]1N(C1CCCCC1)C(=O)c1ccccc12, which inhibition [1] is on record?
Answer: 49.6% (active)

Question: And the inhibition [2]?
Answer: 93.3% (active)

Question: And the inhibition [3]?
Answer: 42.2%

Question: And the inhibition [4]?
Answer: 87.4% (active)

Question: Which inhibition [1] does the source give for CC1=CC(O)C(O)C2(C)C1CC1OC(=O)CC3C(C)C(O)C(=O)C2C13CO (stereo not given) here?
Answer: 18.7%

Question: And the inhibition [2]?
Answer: 43% (active)

Question: What about the inhibition [3] of the same compound?
Answer: 45.9% (active)

Question: And the inhibition [4]?
Answer: -0.77%

Question: What does the source list for CC1=C(O)C(=O)C=C2C1=CC=C1C2(C)CCC2(C)C3CC(C)(C(=O)O)CCC3(C)CCC12C (stereo not given)?
Answer: inhibition [1]: 91.6% (active); inhibition [2]: 106% (active); inhibition [3]: 96.7% (active); inhibition [4]: 89.5% (active)

Question: With Cc1cc(OC(=O)c2ccco2)c2c3c(c(=O)oc2c1)CCCC3 as the compound, how does the inhibition [1] read?
Answer: 7.67%

Question: What about the inhibition [2] of the same compound?
Answer: 56% (active)

Question: What about the inhibition [3] of the same compound?
Answer: 47.2% (active)

Question: And the inhibition [4]?
Answer: 20.2%

Question: Which inhibition [1] does the source give for COC(=O)C(C)Oc1cc(C)cc2oc(=O)c3c(c12)CCC3 (stereo not given) here?
Answer: 47.8% (active)

Question: What about the inhibition [2] of the same compound?
Answer: 76.3% (active)

Question: What about the inhibition [3] of the same compound?
Answer: 67.7% (active)

Question: And the inhibition [4]?
Answer: -163%

Question: For C=C1C(=O)O[C@@H]2C[C@@H](C)[C@@H]3C4OC4C(=O)[C@@]3(C)[C@@H](O)[C@H]12 (stereo not given in full), which inhibition [1] is on record?
Answer: -30%

Question: What about the inhibition [2] of the same compound?
Answer: 60.7% (active)

Question: And the inhibition [3]?
Answer: 67.9% (active)

Question: And the inhibition [4]?
Answer: 82.8% (active)
